Bioassay records: PubChem, National Center for Advancing Translational Sciences (NCATS)
Shown are actives, neighbours in structure and some others; about 7.3% of the full set was active somewhere.
ELG1 genotoxic = inducers of genotoxicity in HEK293T ELG1-luciferase cells; HEK293T ELG1-luciferase reporter, luminescence, 16 h; Potency, µM (doses to about 46 µM), for inactives: at the top dose activity change, positive = activation, actives largely listed as activators; hit rate 1.3% among 330,000; AID 504466; note: % of control where 0% means no effect; nearly all actives have a fitted effect of over 60% in size
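After overnight (16 hr) compound treatment at 37 °C, ELG1-luciferase HEK293T cells were lysed with ONE-Glo; luminescence quantified 30 min later at room temperature.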
FLuc modulator = inhibits or activates purified firefly luciferase, miR-21 counter-screen; Potency, µM (titrated, usually from 57.5 µM), for the others: top-dose activity change, negative = inhibition, usual class: inhibitors; P08659; AID 588342; hit rate 6.9% among 360,000; purified FLuc, Km substrates, luminescence inhibition;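 note: plate controls were vehicle for no effect and reference inhibitor for full effect; nearly all actives have a fitted effect of over 55% in size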
Target sequence (P08659 whole entry, looked up): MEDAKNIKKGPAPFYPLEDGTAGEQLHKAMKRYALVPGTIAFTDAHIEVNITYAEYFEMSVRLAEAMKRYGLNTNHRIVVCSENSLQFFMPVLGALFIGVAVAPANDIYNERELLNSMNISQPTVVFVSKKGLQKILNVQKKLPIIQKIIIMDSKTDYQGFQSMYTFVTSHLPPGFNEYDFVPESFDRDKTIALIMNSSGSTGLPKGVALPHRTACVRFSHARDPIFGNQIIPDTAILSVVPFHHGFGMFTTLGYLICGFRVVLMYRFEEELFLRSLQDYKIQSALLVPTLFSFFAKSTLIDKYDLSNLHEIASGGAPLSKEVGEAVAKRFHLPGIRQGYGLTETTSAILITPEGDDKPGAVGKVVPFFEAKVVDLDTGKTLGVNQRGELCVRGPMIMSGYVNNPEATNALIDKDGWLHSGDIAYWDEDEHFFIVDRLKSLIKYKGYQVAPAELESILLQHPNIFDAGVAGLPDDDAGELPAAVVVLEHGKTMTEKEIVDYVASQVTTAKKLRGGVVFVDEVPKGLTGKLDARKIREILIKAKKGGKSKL
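Biochemical qHTS of compounds, final roughly 60 µM downward over six points, against 10 nM purified firefly luciferase using Km concentrations of substrates (10 uM D-luciferin, 10 uM ATP) in Tris acetate pH 7.5 buffer; luminescence output.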
SMN2 splice enh = enhancers of SMN2 splice variant expression; hit rate 2.8% among 210,000; AID 1458; Potency, µM (doses to about 46.1 µM), inactives show top-dose activity change, positive = activation, usual class: activators; HEK293 SMN2-luciferase splicing reporter, luminescence, 30-36 h; note: % of control where 0% means no effect; nearly all actives have a fitted effect of over 55% in size
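HEK293 cells carry an SMN2 […]–luciferase reporter in which exon 7 inclusion puts luciferase in frame. Cells were plated 10-12 h before compound addition, then incubated 30-36 h at 37C. ONE-Glo luminescence was read; sodium butyrate at 4.5 mM final served as control.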
Rab9 prom act = activates the Rab9 promoter; Huh7 Rab9 promoter-luciferase reporter, luminescence, 24 h; hit rate 2.8% among 320,000; Potency, µM (titrated, usually from 9.22 µM), without a hit: at the top dose activation, negative = inhibition, most hits filed as activators; AID 485297; note: % of control where 0% means no effect; nearly all actives have a fitted effect of over 60% in size
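Quantitative HTS format; Huh7 Rab9-luciferase reporter cells (1500/well) receive compound 2 h post-plating, incubate 24 h at 37 °C, then get luciferase reagent for 10 min before luminescence reading.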
Luc counter = Kinase-Glo luciferase inhibition (counter-screen); Kinase-Glo luciferase, ATP luminescence, 8 min; Potency, µM (titrated, usually from 38.3 µM), for the others: at the highest dose activity change, negative = inhibition, most hits filed as inhibitors; hit rate 0.28% among 200,000; AID 1379; note: % is set by controls: 0 for no effect and ±100 for the full control effect; nearly all actives have a fitted effect of over 60% in size
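Inhibition of Kinase-Glo luciferase light generation was assessed at 10 uM ATP in pH 7.2 imidazole buffer, with luminescence measured after eight minutes at ambient temperature.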
NPC1 prom act = activates the NPC1 promoter; Huh7 NPC1 promoter luciferase reporter, 24 h; Potency, µM (doses to about 9.22 µM), inactives show at the highest dose activation, most hits filed as activators; hit rate 2.4% among 320,000; note: % of control where 0% means no effect; nearly all actives have a fitted effect of over 60% in size
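Readout is luciferase luminescence, reflecting NPC1 promoter activation in stably transfected Huh7 cells after 24 h compound exposure at 37 °C in reduced-serum medium with 10% FBS.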
Starred values were filed as active, the others as inactive; ? = inconclusive; · = no result shown; [ ] = dose if it differs, or a comment. Calls come from the whole dose curve; as a rule, active = well fitted curve in the direction sought with a large enough effect; inconclusive = small, poorly fitted or top-dose-only effect, or another doubt; inactive = no such curve, though single readings can be large; an effect the other way counts as inactive or inconclusive. Potency is the fitted concentration of half-maximal effect.

SMILES	ELG1 genotoxic	FLuc modulator	SMN2 splice enh	Rab9 prom act	Luc counter	NPC1 prom act
COc1ccc(OC(C)C(=O)NC(C)c2ccccc2)cc1 (stereo not drawn)	0%	3%	·	0%	·	2%
CCc1ccc(Nc2nnc(-c3cc4cc(OC)ccc4oc3=O)s2)cc1	·	-4%	·	·	·	·
Cc1cccn2c(=O)c(C=C(C#N)C#N)c(N3CCN(C)CC3)nc12	2%	6%	·	2%	·	-2%
O=C(NC(=S)Nc1ccc([N+](=O)[O-])cc1O)C1CCCCC1	-6%	?	·	8%	·	11%
Cc1ccccc1-c1coc2cc(O)ccc2c1=O	-2%	-3%	4%	-5%	-1%	-1%
Cn1cccc1/C=C1\SC(=S)N(Nc2ccccc2)C1=O	9%	?	·	17%	·	12%
Cc1oc2ccc(O)cc2c1C(=O)OC(C)C	15%	15µM*	-12%	1%	-4%	-2%
COC(=O)c1c(NC(=O)c2ccc(C)cc2)csc1C	0%	11µM*	·	-2%	·	-5%
COc1cc2oc(-c3ccccc3)cc(=O)c2cc1O	·	·	·	·	2%	·
O=C(/C=C/c1ccc(Br)cc1)c1ccco1	?	3.4µM*	-3%[1.84 µM]	4%	-5%	1%
COc1ccccc1/C=C/C=N/NC(=O)c1ccco1	?	17µM*	·	?	·	?
COc1ccccc1C(=O)O/N=C(\N)c1ccccn1	?	11µM*	·	1.3µM*	·	1.4µM*
CCCCN1c2ccccc2N(CCCO)c2cc(C)nnc21	-2%	12µM*	13%	3%	-1%	13%
COc1ccc(CCN2C(=O)N(c3ccc(F)cc3)C(=O)C2CC(=O)Nc2ccc(F)c(F)c2)cc1 (stereo not drawn)	·	-15%	18%	·	·	·
COc1ccc(C2C(=O)c3ccccc3C2=O)cc1OC	-4%	8.5µM*	·	?	?	28%
CC(C)(C)c1ccc(/C=N/OCC(=O)NCc2ccccc2)cc1	-1%	17µM*	-14%	-9%	1%	0%
CCn1c(COc2ccc(OC)cc2)nc2ccccc21	17%	13µM*	1%	?	-8%	?
CCCNC(=O)Nc1nccs1	-1%	0%	-16%	-4%	-2%	1%
Cn1cc(Cl)c(C(=O)OCC(=O)Nc2nc(-c3ccc(Br)cc3)cs2)n1	-1%	?	16µM*	17%	-3%	14%
CN(C)c1ccc(/C=C/c2ccc3ccccc3n2)cc1	?	0.067µM*	·	?	·	-18%
O=C(OCc1cnc(Cl)s1)c1cccc(Cl)c1	-1%	-1%	·	8%	-4%	-2%
Cc1ccccc1C1=N/C(=C/c2cccs2)C(=O)O1	0%	3.4µM*	-21%	3%	-6%	0%
Cc1cccc(-c2nc3nc(C)cc(NC(C)c4ccccc4)n3n2)c1 (stereo not drawn)	·	17µM*	·	·	·	·
COc1ccccc1N1CCN(/N=C/c2ccc([N+](=O)[O-])cc2)CC1	-5%	15µM*	·	4µM*	·	?
CCOC(=O)c1c(NC(=O)/C=C/C(=O)O)sc(C)c1-c1ccc(C(C)(C)C)cc1	-3%	?	-65%	-5%	3%	-7%
SMILES	ELG1 genotoxic	FLuc modulator	SMN2 splice enh	Rab9 prom act	Luc counter	NPC1 prom act
Cc1cc(C)c(NC(=O)Cn2nc(-c3ccccc3)nc2-c2ccccc2)c(C)c1	?	2%	8%	-2%	1%	1%
NC(=O)c1ccc(OCC(=O)N2CCNC2=O)cc1	1%	·	·	·	·	·
O=C(NC(=S)Nc1cc([N+](=O)[O-])ccc1O)c1ccc2c(c1)OCO2	1µM*	1.5µM*	·	0.32µM*	·	0.32µM*
O=C(/C=C/c1cccs1)N1CCc2ccccc21	1.8µM*	0.48µM*	2.8µM*	4µM*	?	4µM*
Clc1ccc(-c2ccc(SCc3ccccn3)nn2)cc1	?	?	?	3.2µM*	-1%	2.2µM*
COC(=O)Nc1nc2c(s1)CCCC2	?	-17%	28%	15%	-2%	16%
COc1ccc(-c2cc3nnc(-c4ccccc4)nc3s2)cc1	?	0.17µM*	0.71µM*	?	-28%	22%
O=C(NCc1ccncc1)C(=O)Nc1nccs1	-1%	6%	·	-4%	·	3%
O=C(CSc1ncnc2ccccc12)N1CCCC1	?	?	6%	28%	-5%	16%
COc1cc(C2CC(c3ccccc3)=NN2c2ccccc2)ccc1OCC(=O)O (stereo not drawn)	7%	15µM*	·	1%	·	0%
Cc1csc(=NC(=O)c2ccccc2)n1C	21µM*	13µM*	11µM*	2.5µM*	-25%	3.2µM*
COc1cc(OC)c2cc(C(=O)N/N=C/c3ccccc3O)[nH]c2c1	?	-5%	·	-34%	·	-45%
S=C(NCCCc1ccccc1)NC1CCCCC1	5%	-19%	·	21%	·	18%
O=C(Cn1nc(C(=O)O)c2ccccc2c1=O)c1c[nH]c2ccccc12	2%	15µM*	·	-1%	·	-7%
O=C(Nc1nc(=O)n(C(=O)C2CC2)s1)c1ccccc1	-3%	?	0%	1%	0%	-5%
COC(=O)COc1cccc2c(=O)n(CC(=O)NCCc3ccccc3)ccc12	1%	5%	-10%	-5%	-1%	-4%
Cc1cc(NC(=O)c2ccc3c(c2)OCCO3)no1	0.65µM*	1.2µM*	3.5µM*	0.45µM*	-14%	?
CC(C)(C)c1ccc(C(=O)Nc2ccc([N+](=O)[O-])cn2)cc1	?	1.9µM*	2.8µM*	1µM*	1%	0.71µM*
Cc1ccc(-c2cc(C(=O)N3N=C(C(F)F)CC3(O)C(F)F)c3ccccc3n2)cc1C (stereo not drawn)	-3%	7.6µM*	8%	1%	0%	16%
CCS(=O)(=O)N1N=C(c2cccs2)CC1c1cc2cc(C)ccc2nc1Cl (stereo not drawn)	15%	17µM*	·	-4%	·	-2%
C/C(=N\Nc1ccc(C(=O)O)cc1)c1nc2ccccc2n1C	?	11µM*	10µM*	1.1µM*	1%	0.56µM*
N#Cc1ccc(CSc2nnc(Nc3ccccc3)s2)cc1	2%	-1%	-22%	-5%	-1%	-1%
Oc1c(Cl)cc(Cl)cc1CNc1ccc(Br)cn1	?	?	-7%	4%	-1%	0%
Cc1cc(Cl)n2ncc(-c3ccccc3)c2n1	?	12µM*	·	?	·	25%
O=C(NCCc1ccccc1)c1nc(-c2cccs2)no1	?	13µM*	14µM*	5.6µM*	-1%	?
Nc1ccccc1NC(=O)NC(=O)c1ccccc1	?	11µM*	·	2.2µM*	·	?
